Assay results reported in ChEMBL document CHEMBL1961873, “Compounds: GSK PKIS; Assays: Nanosyn kinase panel” (2012).

Key:
[1] = molecular target: Mast/stem cell growth factor receptor Kit (Homo sapiens) (UniProt P10721); details: at 1 µM
[2] = system: Mast/stem cell growth factor receptor Kit (Homo sapiens), P10721 [D816V]; details: at 0.1 µM
[3] = system: Mast/stem cell growth factor receptor Kit (Homo sapiens), P10721 [D816V]; details: at 1 µM
[4] = system: Mast/stem cell growth factor receptor Kit (Homo sapiens), P10721 [T670I]; details: at 0.1 µM
Sequence of Mast/stem cell growth factor receptor Kit (Homo sapiens), P10721 [T670I] (P10721 whole entry T670I): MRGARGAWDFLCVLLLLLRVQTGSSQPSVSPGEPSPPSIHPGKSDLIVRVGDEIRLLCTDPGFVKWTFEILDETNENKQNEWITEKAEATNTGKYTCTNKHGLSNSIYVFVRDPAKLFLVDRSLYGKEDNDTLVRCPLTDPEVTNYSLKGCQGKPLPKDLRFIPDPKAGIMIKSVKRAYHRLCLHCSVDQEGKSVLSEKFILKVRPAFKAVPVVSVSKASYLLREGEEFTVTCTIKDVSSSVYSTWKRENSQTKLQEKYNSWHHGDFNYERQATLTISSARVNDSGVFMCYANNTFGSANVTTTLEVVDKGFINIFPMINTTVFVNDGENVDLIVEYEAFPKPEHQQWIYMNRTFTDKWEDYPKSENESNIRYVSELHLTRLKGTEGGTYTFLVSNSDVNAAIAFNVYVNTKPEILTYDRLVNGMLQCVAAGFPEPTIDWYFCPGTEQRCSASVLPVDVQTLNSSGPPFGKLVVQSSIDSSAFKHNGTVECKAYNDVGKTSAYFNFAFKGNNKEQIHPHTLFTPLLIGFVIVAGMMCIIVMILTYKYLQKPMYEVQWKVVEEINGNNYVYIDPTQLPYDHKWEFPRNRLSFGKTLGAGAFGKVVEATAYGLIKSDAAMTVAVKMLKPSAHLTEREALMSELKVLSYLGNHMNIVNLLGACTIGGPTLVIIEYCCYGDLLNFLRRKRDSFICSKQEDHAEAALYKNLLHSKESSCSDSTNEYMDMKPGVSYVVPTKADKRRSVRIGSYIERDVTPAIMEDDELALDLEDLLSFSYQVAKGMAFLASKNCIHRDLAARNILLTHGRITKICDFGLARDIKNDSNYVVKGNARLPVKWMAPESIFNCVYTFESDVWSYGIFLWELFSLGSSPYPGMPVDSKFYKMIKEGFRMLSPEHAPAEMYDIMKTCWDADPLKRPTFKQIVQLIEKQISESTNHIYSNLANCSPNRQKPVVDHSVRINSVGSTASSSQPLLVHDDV

[5] = system: Mast/stem cell growth factor receptor Kit (Homo sapiens), P10721 [T670I]; details: at 1 µM
[6] = system: Mast/stem cell growth factor receptor Kit (Homo sapiens), P10721 [V560G]; details: at 0.1 µM
Sequence of Mast/stem cell growth factor receptor Kit (Homo sapiens), P10721 [V560G] (P10721 whole entry V560G): as the sequence (P10721 whole entry T670I) above, with V560G, I670T counted along it

[7] = system: Mast/stem cell growth factor receptor Kit (Homo sapiens), P10721 [V560G]; details: at 1 µM
[8] = molecular target: Tyrosine-protein kinase Lck (Homo sapiens) (UniProt P06239); details: at 0.1 µM
Sequence of Tyrosine-protein kinase Lck (Homo sapiens) (P06239 2-509 limits assumed): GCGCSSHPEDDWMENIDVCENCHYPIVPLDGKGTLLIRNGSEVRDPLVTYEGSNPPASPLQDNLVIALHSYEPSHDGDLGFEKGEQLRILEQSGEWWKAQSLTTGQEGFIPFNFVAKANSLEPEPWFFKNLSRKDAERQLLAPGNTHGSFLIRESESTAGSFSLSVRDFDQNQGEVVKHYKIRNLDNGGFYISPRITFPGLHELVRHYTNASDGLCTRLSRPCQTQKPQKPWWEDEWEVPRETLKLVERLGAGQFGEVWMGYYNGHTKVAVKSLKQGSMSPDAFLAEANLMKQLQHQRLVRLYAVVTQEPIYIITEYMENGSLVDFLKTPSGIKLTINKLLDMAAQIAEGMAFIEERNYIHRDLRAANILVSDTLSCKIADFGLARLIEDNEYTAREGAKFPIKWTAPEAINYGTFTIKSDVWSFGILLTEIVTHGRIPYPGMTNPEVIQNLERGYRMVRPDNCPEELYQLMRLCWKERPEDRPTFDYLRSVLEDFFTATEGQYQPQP

[9] = molecular target: Tyrosine-protein kinase Lck (Homo sapiens) (UniProt P06239); details: at 1 µM
[10] = molecular target: Leukocyte tyrosine kinase receptor (Homo sapiens) (UniProt P29376); details: at 0.1 µM
Sequence of Leukocyte tyrosine kinase receptor (Homo sapiens) (P29376 whole entry): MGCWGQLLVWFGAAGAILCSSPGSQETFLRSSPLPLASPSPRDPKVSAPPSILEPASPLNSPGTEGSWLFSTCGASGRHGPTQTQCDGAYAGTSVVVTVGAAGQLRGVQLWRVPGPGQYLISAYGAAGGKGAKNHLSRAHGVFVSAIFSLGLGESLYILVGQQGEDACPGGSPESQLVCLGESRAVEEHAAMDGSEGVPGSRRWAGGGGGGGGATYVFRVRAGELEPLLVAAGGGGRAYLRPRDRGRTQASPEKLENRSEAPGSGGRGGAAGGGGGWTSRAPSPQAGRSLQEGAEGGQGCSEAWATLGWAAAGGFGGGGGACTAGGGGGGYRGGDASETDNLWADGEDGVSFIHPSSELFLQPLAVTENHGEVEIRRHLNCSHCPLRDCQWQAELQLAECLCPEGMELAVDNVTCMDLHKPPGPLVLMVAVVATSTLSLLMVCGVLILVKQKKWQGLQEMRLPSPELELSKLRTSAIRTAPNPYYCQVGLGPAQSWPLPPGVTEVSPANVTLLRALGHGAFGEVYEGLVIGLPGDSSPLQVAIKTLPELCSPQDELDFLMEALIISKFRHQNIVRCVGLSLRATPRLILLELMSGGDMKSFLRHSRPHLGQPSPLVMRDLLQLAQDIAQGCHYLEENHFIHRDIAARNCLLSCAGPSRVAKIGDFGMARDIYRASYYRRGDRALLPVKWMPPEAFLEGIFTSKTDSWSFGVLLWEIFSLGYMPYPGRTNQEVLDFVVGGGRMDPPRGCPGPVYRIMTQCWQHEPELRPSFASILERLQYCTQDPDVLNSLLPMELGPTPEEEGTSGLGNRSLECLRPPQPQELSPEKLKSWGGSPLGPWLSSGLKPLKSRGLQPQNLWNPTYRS

[11] = molecular target: Leukocyte tyrosine kinase receptor (Homo sapiens) (UniProt P29376); details: at 1 µM
[12] = molecular target: Tyrosine-protein kinase Lyn (Homo sapiens) (UniProt P07948); details: at 0.1 µM
Sequence of Tyrosine-protein kinase Lyn (Homo sapiens) (P07948 2-512 limits assumed): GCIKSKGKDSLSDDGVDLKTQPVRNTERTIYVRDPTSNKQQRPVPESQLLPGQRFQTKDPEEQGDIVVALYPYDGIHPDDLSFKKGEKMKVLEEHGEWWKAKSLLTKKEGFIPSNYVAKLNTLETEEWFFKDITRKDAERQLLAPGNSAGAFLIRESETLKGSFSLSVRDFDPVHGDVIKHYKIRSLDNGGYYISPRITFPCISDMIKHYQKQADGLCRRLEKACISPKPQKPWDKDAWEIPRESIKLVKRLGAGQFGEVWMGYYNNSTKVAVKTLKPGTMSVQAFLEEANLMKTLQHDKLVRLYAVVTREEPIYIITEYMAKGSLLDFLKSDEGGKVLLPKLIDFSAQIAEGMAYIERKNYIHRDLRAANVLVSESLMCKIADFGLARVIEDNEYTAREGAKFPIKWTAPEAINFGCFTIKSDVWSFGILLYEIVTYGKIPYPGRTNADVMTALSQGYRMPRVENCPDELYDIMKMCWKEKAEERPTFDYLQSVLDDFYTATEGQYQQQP

[13] = molecular target: Tyrosine-protein kinase Lyn (Homo sapiens) (UniProt P07948); details: at 1 µM
[14] = molecular target: Tyrosine-protein kinase Lyn (Homo sapiens) (UniProt P07948); details: at 0.1 µM; remark: listed apart in the source
[15] = molecular target: Tyrosine-protein kinase Lyn (Homo sapiens) (UniProt P07948); details: at 1 µM; remark: listed apart in the source
[16] = molecular target: T1, Tyrosine-protein kinase Mer (Homo sapiens) (UniProt Q12866); details: at 0.1 µM
T1 sequence (whole entry): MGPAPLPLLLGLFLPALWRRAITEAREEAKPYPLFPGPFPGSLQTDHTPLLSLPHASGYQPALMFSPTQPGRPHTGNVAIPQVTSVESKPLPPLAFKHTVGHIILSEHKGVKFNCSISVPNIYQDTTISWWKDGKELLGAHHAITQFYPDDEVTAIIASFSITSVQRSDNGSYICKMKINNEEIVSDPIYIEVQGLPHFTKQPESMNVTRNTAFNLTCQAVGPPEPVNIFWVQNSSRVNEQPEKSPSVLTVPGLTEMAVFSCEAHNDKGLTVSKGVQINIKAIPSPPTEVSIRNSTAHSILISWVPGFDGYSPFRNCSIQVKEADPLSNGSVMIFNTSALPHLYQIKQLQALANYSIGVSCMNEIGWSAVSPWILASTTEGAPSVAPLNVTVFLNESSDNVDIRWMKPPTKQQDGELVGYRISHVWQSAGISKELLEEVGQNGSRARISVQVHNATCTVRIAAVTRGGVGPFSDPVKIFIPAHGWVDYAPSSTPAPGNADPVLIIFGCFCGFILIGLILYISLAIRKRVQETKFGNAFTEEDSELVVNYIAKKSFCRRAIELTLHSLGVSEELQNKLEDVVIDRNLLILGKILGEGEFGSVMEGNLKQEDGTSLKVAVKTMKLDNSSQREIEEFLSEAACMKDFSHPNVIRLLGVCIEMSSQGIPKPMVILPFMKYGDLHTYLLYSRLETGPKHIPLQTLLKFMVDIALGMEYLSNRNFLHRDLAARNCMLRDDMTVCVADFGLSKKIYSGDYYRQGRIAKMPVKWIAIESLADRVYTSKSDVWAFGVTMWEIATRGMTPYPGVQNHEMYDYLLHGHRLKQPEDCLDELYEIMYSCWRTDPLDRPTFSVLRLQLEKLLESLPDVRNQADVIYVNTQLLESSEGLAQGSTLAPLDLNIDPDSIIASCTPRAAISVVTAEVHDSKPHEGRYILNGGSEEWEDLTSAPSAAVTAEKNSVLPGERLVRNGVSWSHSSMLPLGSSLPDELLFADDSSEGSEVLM

[17] = molecular target: T1, Tyrosine-protein kinase Mer (Homo sapiens); details: at 1 µM
[18] = molecular target: Hepatocyte growth factor receptor (Homo sapiens) (UniProt P08581); details: at 0.1 µM
Sequence of Hepatocyte growth factor receptor (Homo sapiens) (P08581 whole entry): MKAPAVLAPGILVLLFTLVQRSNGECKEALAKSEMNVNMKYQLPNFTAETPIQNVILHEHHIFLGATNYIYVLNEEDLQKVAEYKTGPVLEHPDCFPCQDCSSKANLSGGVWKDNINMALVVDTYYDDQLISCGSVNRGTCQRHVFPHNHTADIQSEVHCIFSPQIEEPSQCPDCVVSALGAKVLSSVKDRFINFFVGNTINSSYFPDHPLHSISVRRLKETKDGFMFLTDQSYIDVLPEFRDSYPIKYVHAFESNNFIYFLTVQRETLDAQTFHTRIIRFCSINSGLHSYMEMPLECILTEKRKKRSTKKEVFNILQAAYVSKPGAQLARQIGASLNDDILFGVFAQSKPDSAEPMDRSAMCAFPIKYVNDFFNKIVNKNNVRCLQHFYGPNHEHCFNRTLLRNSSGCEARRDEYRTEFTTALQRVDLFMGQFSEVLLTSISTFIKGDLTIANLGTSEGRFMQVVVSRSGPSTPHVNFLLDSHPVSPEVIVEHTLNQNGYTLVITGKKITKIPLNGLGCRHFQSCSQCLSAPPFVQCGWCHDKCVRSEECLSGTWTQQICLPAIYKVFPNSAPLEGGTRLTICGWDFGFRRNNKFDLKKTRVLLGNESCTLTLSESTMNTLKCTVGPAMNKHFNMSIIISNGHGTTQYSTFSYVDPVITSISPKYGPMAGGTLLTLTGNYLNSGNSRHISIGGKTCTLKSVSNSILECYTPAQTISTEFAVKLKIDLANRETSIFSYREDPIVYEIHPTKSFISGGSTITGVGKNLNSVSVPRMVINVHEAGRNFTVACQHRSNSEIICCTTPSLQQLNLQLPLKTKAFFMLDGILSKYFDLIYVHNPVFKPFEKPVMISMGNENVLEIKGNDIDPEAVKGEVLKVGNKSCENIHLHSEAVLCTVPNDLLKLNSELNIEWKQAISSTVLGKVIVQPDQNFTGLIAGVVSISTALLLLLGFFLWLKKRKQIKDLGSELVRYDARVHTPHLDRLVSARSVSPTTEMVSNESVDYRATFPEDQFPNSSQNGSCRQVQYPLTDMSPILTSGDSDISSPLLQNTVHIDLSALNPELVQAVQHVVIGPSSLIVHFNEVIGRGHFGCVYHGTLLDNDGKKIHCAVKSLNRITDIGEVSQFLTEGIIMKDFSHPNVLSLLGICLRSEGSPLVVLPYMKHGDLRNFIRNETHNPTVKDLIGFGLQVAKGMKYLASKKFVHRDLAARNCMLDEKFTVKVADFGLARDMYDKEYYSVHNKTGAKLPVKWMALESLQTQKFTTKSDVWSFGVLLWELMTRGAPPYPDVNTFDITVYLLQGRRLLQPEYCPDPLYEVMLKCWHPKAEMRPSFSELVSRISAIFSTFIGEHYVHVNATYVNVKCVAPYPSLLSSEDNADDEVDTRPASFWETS

[19] = molecular target: Hepatocyte growth factor receptor (Homo sapiens) (UniProt P08581); details: at 1 µM
[20] = molecular target: T2, Muscle, skeletal receptor tyrosine-protein kinase (Homo sapiens) (UniProt O15146); details: at 0.1 µM;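 note: values are mean inhibition of MuSK from the GSK PKIS kinase screening panel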
T2 sequence (whole entry): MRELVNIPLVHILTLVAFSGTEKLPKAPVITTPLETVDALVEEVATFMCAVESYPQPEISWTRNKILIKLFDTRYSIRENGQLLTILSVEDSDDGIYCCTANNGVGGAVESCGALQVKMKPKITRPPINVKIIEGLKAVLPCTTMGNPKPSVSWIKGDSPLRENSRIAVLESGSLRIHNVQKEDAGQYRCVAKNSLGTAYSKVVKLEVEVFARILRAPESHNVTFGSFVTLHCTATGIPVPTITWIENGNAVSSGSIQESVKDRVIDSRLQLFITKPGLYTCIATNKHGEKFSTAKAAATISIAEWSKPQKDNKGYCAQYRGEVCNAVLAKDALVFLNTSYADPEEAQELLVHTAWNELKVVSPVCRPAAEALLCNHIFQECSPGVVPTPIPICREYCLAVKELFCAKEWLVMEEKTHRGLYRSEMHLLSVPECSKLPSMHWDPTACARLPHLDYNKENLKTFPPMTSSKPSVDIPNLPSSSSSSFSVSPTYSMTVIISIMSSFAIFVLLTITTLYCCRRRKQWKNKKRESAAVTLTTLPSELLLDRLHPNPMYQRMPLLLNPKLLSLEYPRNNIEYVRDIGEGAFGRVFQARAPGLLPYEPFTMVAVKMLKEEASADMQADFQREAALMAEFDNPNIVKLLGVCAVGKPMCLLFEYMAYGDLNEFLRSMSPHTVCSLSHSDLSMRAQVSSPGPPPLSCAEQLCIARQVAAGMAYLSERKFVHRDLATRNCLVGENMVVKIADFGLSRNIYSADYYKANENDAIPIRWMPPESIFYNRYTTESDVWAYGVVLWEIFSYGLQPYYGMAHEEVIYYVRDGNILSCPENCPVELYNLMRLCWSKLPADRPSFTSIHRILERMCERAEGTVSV

Sequence of Mast/stem cell growth factor receptor Kit (Homo sapiens) (P10721 whole entry): as the sequence (P10721 whole entry T670I) above, with I670T counted along it
Sequence of Mast/stem cell growth factor receptor Kit (Homo sapiens), P10721 [D816V] (P10721 whole entry D816V): as the sequence (P10721 whole entry T670I) above, with I670T, D816V counted along it

SMILES | inhibition [1] [%] | inhibition [2] [%] | inhibition [3] [%] | inhibition [4] [%] | inhibition [5] [%] | inhibition [6] [%] | inhibition [7] [%] | inhibition [8] [%] | inhibition [9] [%] | inhibition [10] [%] | inhibition [11] [%] | inhibition [12] [%] | inhibition [13] [%] | inhibition [14] [%] | inhibition [15] [%] | inhibition [16] [%] | inhibition [17] [%] | inhibition [18] [%] | inhibition [19] [%] | inhibition [20] [%]
O=C1Nc2ccc(-c3cccnc3)cc2C1=Cc1cc(Br)c(O)c(Br)c1 | 3.66 | 3.44 | 2.96 | 3.51 | 0.52 | 0.16 | 2.16 | 3.31 | 13.2 | 4.94 | 23 | 2.95 | 11.1 | 1.54 | 9.06 | 1.25 | 2.23 | 2.89 | 5.75 | 3.42
CN(C)CCCn1c(-c2nonc2N)nc2cnccc21 | 3.91 | 4.66 |  | 2.49 | 0.58 | -1.36 | -1.19 | 2.27 | 4.6 | 3.86 | 2.08 | 4.87 | 6.51 | 3.03 | 2.22 | 2.17 | 1.41 | 6.53 | 5.18 | -0.43
O=S(=O)(CCOCc1ccc(-c2ccc3ncnc(Nc4ccc(OCc5cccc(F)c5)c(Cl)c4)c3c2)o1)c1ccccc1 | 0.51 | 0.43 | -1.83 | 5.11 | 0.78 | -1.47 | -2.4 | 1.96 | 3.4 | 2.35 | 3.13 | 1.13 | 2.54 | -1.61 | -0.4 | -1.18 | 6.22 | 0.79 | 8.46 | 4.67
COc1cc2ncn(-c3cc(OCc4ccccc4S(C)(=O)=O)c(C#N)s3)c2cc1OC | 7.97 | 2.49 | 5.22 | 3.82 | 2.96 |  | 0.98 | 23.3 | 69.2 | 4 | 7.89 | 20.4 | 65.6 | 15.1 | 60.9 | 35.4 | 77.1 | 5.94 | 15.6 | 13.2
Nc1ccc(C#Cc2cncnc2Nc2ccc(OCc3cccc(F)c3)c(Cl)c2)cc1 | 5.56 | 2.12 | 3.81 | 1.88 | 3.05 | -3.03 | -1.6 | 2.57 | 4.92 | 3.5 | 3.27 | 3.52 | 4.42 | 3.04 | 3.28 | 1.5 | 2.05 | 1.74 | 3.8 | -0.05
COc1cccc(-n2nc(C)c3c(N/N=C(\C)c4ccncc4)ncnc32)c1 | 2.68 | -0.3 | -0.84 | -1.32 | 0.13 | 2.07 | 0.19 | 0.65 | 2.98 | 1.52 | 1.76 | 1.67 | 2.24 | 2.02 | 1.38 | 1.59 | -0.09 | -1.53 | -2.4 | 0.43
Cc1ccc(O)cc1Nc1ccnc2ccc(S(C)(=O)=O)cc12 | 48.2 | 38.2 | 84.5 | 4.38 | 8 | 8.1 | 53.7 | 86.3 | 97.1 | 4.66 | 10.2 | 93.2 | 96.7 | 91.9 | 96.2 | 3.15 | 4.83 | 5.51 | -0.38 | 2.4
Cc1ccc2c(-c3ccnc(Nc4ccc5c(c4)OCCO5)n3)c(-c3ccc(C(F)(F)F)cc3)nn2n1 | 2.39 | -1.16 | 0.16 | -0.41 | -0.07 | 0.29 | 0.88 | 1.9 | 8.08 | 0.85 | 1.95 | 2.2 | 6.17 | 1.57 | 4.82 | -0.17 | 0.27 | 6.93 | 1.74 | -0.62
COc1cc(/C=N/Nc2ncnc3c2cnn3C(C)C)ccc1O | 53.3 | -1.37 | 4.07 | 3.16 | -0.48 | 1.9 | 7.86 | 16.7 | 52.8 | 1.55 | 3.76 | 15.2 | 58.5 | 11.2 | 52.7 | 3.4 | 20.7 | 4.44 | 5.86 | 11.6
COC(=O)Nc1nc2cc(Oc3ccc(NC(=O)Nc4cccc(Br)c4)cc3)ccc2[nH]1 | 100 | 2.97 | 4.47 | 33 | 56.8 | 69.5 | 86.4 | 5 | 10.5 | 3.48 | 3.57 | 9.62 | 15.2 | 7.97 | 13.8 | 1.37 | 3.46 | 3.78 | 6.03 | 22.3
NS(=O)(=O)c1cccc(Nc2cc(-c3ccc(F)cc3)n[nH]2)c1 | 84.5 | 2.34 | 4.52 | 3.28 | 20.1 | 6.14 | 38 | 1.18 | 6.1 | 3.59 | 4.08 | 5.86 | 10.7 | 3.31 | 8.61 | 1.94 | 2.95 | 9.61 | 4.41 | 3.78
OCc1ccc(-c2nc(-c3ccccn3)c(-c3ccc4c(c3)OCO4)[nH]2)cc1 | 3.32 | 4.26 | 1.86 | 3.18 | 0.71 | -1.45 | 2.83 | 4.57 | 6.53 | 3.45 | 4.28 | 6.03 | 6.58 | 3.09 | 3.31 | 0.75 | 1.08 | 11.7 | 8.92 | 3.11
COc1ccc2ncnc(Nc3ccc(OCc4ccccc4)cc3)c2c1 | 9.52 | 2.81 | 0.98 | 0.74 | 2.49 | -1.68 | 0.69 | 1.39 | 7.05 | 2.27 | -0.07 | 2.3 | 6.36 | 1.2 | 4.75 | 2.16 | 12.9 | -2.88 | 2.39 | 1.31
COc1cccc(-n2ncc3c(N/N=C/c4ccc(S(C)(=O)=O)cc4)ncnc32)c1 | 61.6 | 1.61 | 9.23 | 7.49 | 44.8 | 1.83 | 7.89 | 37.7 | 73.9 | 1.43 | 2.05 | 54.1 | 76.5 | 48.1 | 73.3 | 6.96 | 28.3 | 14.5 | 47.6 | 12.1
